This note sets out measurements from PubChem BioAssay AID504734 (The Scripps Research Institute Molecular Screening Center, 2011).

Among all 340,000 compounds or so, about 730 (0.21%) were called active.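 The calls were made as follows: active = inhibition above the mean over all tested compounds plus 3 SD (cut at about 21% in these data); inactive = the rest.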 For the sample, actives were picked, then their nearest neighbours and some compounds at random.

The target in the experiment is Toll-like receptor 9 (Homo sapiens) + Myeloid differentiation primary response protein MyD88 (Homo sapiens) (UniProt Q9NR96+Q99836). The experiment is described as follows: disruptors of TLR9 binding to MyD88 – cell-based, CHO, BLA complementation, fluorescence, primary screen (AID 504734).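 Also: 0% = DMSO only wells and 100% = clavulanate BLA inhibitor control wells.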 The settings on record: CHO BLA complementation TLR9-MyD88, CCF4 FRET ratio; at 4.98 µM; hits give high values.
Toll-like receptor 9 (Homo sapiens) + Myeloid differentiation primary response protein MyD88 (Homo sapiens), sequence (Q99836 whole entry, looked up): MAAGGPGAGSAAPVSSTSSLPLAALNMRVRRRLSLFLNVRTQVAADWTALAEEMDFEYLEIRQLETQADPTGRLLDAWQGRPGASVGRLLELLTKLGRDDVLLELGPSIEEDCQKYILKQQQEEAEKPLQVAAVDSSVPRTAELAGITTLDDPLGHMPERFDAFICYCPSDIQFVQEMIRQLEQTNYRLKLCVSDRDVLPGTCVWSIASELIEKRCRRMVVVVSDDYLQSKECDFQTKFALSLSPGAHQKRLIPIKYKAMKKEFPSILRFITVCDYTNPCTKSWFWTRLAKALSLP
Toll-like receptor 9 (Homo sapiens) + Myeloid differentiation primary response protein MyD88 (Homo sapiens), sequence (Q9NR96 whole entry, looked up): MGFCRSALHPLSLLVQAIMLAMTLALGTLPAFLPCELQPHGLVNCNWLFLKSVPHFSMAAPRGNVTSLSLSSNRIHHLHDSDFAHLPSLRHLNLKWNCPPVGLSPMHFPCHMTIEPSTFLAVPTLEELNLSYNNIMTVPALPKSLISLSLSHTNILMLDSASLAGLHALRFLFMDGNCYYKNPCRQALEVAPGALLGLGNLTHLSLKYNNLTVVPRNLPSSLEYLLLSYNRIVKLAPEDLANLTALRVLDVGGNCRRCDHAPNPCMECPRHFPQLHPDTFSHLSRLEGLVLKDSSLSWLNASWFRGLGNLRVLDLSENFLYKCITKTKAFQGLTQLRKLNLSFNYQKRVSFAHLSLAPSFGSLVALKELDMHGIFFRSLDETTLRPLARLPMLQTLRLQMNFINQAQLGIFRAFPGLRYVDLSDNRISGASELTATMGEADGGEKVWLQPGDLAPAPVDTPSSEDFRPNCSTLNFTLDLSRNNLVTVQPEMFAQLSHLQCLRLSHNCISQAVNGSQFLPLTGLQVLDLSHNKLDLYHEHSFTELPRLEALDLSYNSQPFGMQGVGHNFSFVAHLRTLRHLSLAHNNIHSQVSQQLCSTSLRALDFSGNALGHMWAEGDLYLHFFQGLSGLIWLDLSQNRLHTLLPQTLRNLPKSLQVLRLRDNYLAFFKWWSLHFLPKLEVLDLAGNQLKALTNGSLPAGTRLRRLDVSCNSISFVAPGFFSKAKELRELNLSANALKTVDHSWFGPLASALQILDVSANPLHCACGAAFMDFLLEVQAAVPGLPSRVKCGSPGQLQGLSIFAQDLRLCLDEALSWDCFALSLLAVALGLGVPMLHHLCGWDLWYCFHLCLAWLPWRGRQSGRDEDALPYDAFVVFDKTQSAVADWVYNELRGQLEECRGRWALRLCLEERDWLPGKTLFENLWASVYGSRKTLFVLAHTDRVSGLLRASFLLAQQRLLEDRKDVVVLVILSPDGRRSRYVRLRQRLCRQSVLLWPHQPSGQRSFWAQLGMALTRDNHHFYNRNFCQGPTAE
Turning to `COc1ccc(NC(=O)/C(Cl)=C(/Cl)S(=O)Cc2ccc(C)cc2)cn1` (stereo not given), the inhibition is 36.2% (active).
Then `COc1ccc([C@H]2N[C@]3(CCCN(CC4CCCCC4)C3=O)[C@H]3C(=O)N(C)C(=O)[C@@H]23)cc1`, with 1.4% (inactive); and `NC(=S)NN=Cc1ccc(OC(=O)COc2cc(Cl)c(Cl)cc2Cl)cn1`, with 12.2% (inactive); and `CC(=O)N(C1=C(Cl)C(=O)c2ccccc2C1=O)c1ccc(C(=O)O)cc1`, with -8.51% (inactive).
Next, `CN1CCN(c2ccc(NC(=O)c3ccc4c(c3)[nH]c(=O)n4Cc3ccc(F)cc3)cc2)CC1`: 5.07% (inactive); `Cc1ccccc1C#CC1=CC(=O)CC(C)(C)C1`: 4.4% (inactive); `CCN1CCN(CCNC(=O)c2ccc3c(c2)NC(=O)/C(=C\c2cccc(Cl)c2)S3)CC1`: 13.2% (inactive).
Then `C[C@@H]1CN([C@@H](C)CO)C(=O)c2c(c3ccccc3n2C)-c2ccccc2CO[C@H]1CN(C)C(=O)C1CC1`, with -4% (inactive).
As for `Cc1ccc(C(=O)OCC(=O)NC2CCCCCCC2)cc1C`, the inhibition is -1.15% (inactive).
Then `COc1ccc(/C=C2\SC(=S)N(CCC(=O)N3CCOCC3)C2=O)cc1OC`, with -12.7% (inactive); and `COc1ccc(CN2C[C@H]3CON(C)[C@H]3C[C@H]2c2ccc(-c3cccc(F)c3)cc2)cc1`, with 4.13% (inactive).
Then `COc1ccc(N)cc1NC(=O)CN1CCOCC1`, with 3.79% (inactive); and `CC1=C(C(=O)OC2CCCCC2)C(c2cccnc2)n2ncnc2N1` (stereo not given), with -0.13% (inactive); and `Cc1ccc(S(=O)(=O)N2CCCCC2)cc1NC(=O)CCNC(=O)c1ccccc1Cl`, with -7.91% (inactive).
Next, `COc1cc(C(=O)N2CCN(C)CC2)cc(OC)c1OC`: 8.16% (inactive); `COC(=O)Cc1cc(=O)oc2c(C)c(O)ccc12`: 21.6% (active); `CCc1ccccc1NC(=O)CN1CCN(C(=O)c2cc(C3CC3)nn2-c2ccccc2)CC1`: -43.9% (inactive).
For the compound `COCOCCn1cc(CN2CCS(=O)(=O)N(Cc3ccc(-c4ccc(OC)cc4)cc3)C(CC(C)C)C2=O)nn1` (stereo not given), the inhibition is -1.5% (inactive).
With `Oc1ccc2ccc3cccc[n+]3c2c1`, the inhibition was 30.4% (active).
Then `Cc1nc2cc(NC(=O)Nc3cccc(F)c3)ccc2n1C`, with 4.9% (inactive); and `O=C1NC(Cc2ccccc2)c2nc3ccc(Br)cc3c(=O)n2-c2cc3ccccc3cc21` (stereo not given), with 4.34% (inactive).
Next, `COc1ccc(/C=C/C(=O)OCC(=O)NC2CCCCCC2)cc1OC`: -1.25% (inactive); `CN1OC[C@@H]2CN[C@H](c3ccc(-c4ccccc4)cc3)C[C@@H]21`: 8.78% (inactive); `O=C(Nc1ccc2ccccc2c1)Nc1ccc2snnc2c1`: 22.2% (active).
Then `COc1ccccc1C(=O)NC(=S)Nc1ccc(N2CCOCC2)cc1`, with -9.36% (inactive); and `C[C@H]1CN([C@@H](C)CO)C(=O)CCCn2nncc2CO[C@@H]1CN(C)Cc1ccc(Oc2ccccc2)cc1`, with 0.54% (inactive).
`CN(Cc1ccccc1)C(=O)CCC1CCN(C(=O)c2ccco2)CC1`: the inhibition was 0.05% (inactive).
Next, `O=[N+]([O-])c1ccc(N=NNc2ccc([N+](=O)[O-])cc2)cc1`: -10.5% (inactive).
Next, `CCC1NC(=O)c2cccnc2-n2c1nc1ccc(C)cc1c2=O` (stereo not given): 8.64% (inactive); `O=C(CNC(=O)c1ccc(-c2ccccc2)cc1)OCc1ccc(Cl)cc1`: -3.72% (inactive); `C[N+](C)(C)CCNC(=O)c1cc[n+](Cc2ccccc2)c(/C=N/O)c1`: 22.8% (active).
In the case of `Cc1cc(C)nc(SCc2ccccc2C#N)n1`, the inhibition was 23.9% (active).
Turning to `Cc1cc2oc3ccc(NCCC4CCCN4C)cc3c(=O)c2cc1C` (stereo not given), the inhibition is 24.9% (active).
Then `C[C@H](CO)N1C[C@H](C)[C@@H](CN(C)C(=O)C2CCCCC2)OCc2cnnn2CCCC1=O`, with 1.13% (inactive); and `Cc1nc2ccccc2nc1CC(O)(c1ccccc1)c1ccccc1`, with 2.03% (inactive); and `CN1CCN(c2ccncc2S(=O)(=O)N2CCCC2)CC1`, with 3.95% (inactive).
For `S=C(Nc1ccccc1)Nc1ccc2ccccc2c1`, the inhibition is -11.2% (inactive).
Next, `Cc1cc(C)cc(NC(=O)CCN2C(=O)c3ccccc3C2=O)c1`: -4.31% (inactive); `O=C(COC(=O)c1cncc(Br)c1)Nc1ccc(S(=O)(=O)N2CCOCC2)cc1`: -5.67% (inactive).
In the case of `Nc1c(C(=O)c2cccs2)sc2nsc(SCCN3CCCCC3)c12`, the inhibition was 31.4% (active).
Take `Cc1cc2oc(=O)cc(CN3CCN(Cc4ccccc4)CC3)c2cc1C`: the inhibition was -18.4% (inactive).
Regarding `C[C@H](CO)N1C[C@H](C)[C@H](CN(C)C(=O)c2ccncc2)OCc2ccccc2-c2c(n(C)c3ccccc23)C1=O`, the inhibition is 7.41% (inactive).
`O=C1NC(=O)C2C1C(c1ccc([N+](=O)[O-])cc1)=NN2Cc1ccccc1` (stereo not given): the inhibition was 27.8% (active).
Next, `CNC(=O)C1CN(C(=O)c2cccc(S(=O)(=O)N3CCc4ccccc43)c2)c2ccccc2O1` (stereo not given): 2.33% (inactive); `COc1ccc(-c2cnc(SCCNC(=O)c3ccc4c(c3)OCO4)[nH]2)cc1`: -7.86% (inactive).
As to `C[C@@H]1CN([C@@H](C)CO)C(=O)c2cc(Br)cnc2O[C@@H]1CN(C)C(=O)C1CCCCC1`, the inhibition is 4.79% (inactive).
Turning to `COc1cc(C(=O)OCCCN2CCOCC2)cc(OC)c1OC`, the inhibition is 1.8% (inactive).
Then `C[C@H](O)[C@@H]1C(=O)N2CCc3c([nH]c4ccccc34)[C@@H]2C[C@@H]1N(C)C(=O)Nc1ccc(F)cc1`, with -0.01% (inactive); and `CCN1C(=O)[C@H]2[C@@H](c3ccc(C(F)(F)F)cc3)N[C@]3(CCCN(Cc4ccc(Br)cc4)C3=O)[C@H]2C1=O`, with 5.46% (inactive); and `COc1ccc(OC)c(N=Cc2c(O)[nH]c3ccccc23)c1`, with 41.1% (active).
For `OCCNc1nc(Nc2ccc(Cl)c(Cl)c2)nc2ccccc12`, the inhibition is -0.91% (inactive).
As to `CCCCCCn1c(=O)n2n(c1=O)C[C@]1(OC(=O)NCc3ccc(OC)c(OC)c3)CN(S(=O)(=O)c3ccc(C)cc3)C[C@]1(O)C2`, the inhibition is -2.87% (inactive).
Then `CN1CN(C)c2ccc([N+](=O)[O-])c3cccc1c23`, with -8.31% (inactive); and `NC(=O)CSc1nnc(-c2cccc(S(=O)(=O)N3CCOCC3)c2)o1`, with 10.4% (inactive); and `CC(C)CCOc1ccc(C(=O)Nc2cc(S(=O)(=O)N3CCOCC3)ccc2N2CCOCC2)cc1`, with 3.89% (inactive).
